The source made the active and inactive calls.
Key:
[1] = test system: PRMT1 (protein arginine N-methyltransferase 1); experiment: small molecules binding arginine methyltransferase PRMT1 – biochemical, small-molecule microarray, 635 nm fluorescence, primary screen (AID 1088); conditions: higher = more signal;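 note: binding of Prmt1 protein to compounds spotted on small-molecule microarray slides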
[2] = growth effects on S. cerevisiae YJM789 – YJM789 clinical isolate, OD600, 24 h, basal, primary screen (AID 1089); conditions: higher = more signal, called active from +8 up or from −8 down;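 note: growth of clinical yeast isolate S. cerevisiae YJM 789 seeded 1000 cells per well; test concentration not given here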
[3] = S. pombe growth modifiers, basal conditions – strain 972, OD600, 24 h, no modulator, primary screen (AID 1090);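 note: basal condition with compound alone and no growth modifier present; test concentration not given here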; conditions: S. pombe 972 growth, higher = more signal, called active from +8 up or from −8 down
[4] = budding yeast growth modifiers under rapamycin – strain BY4716, OD600, 96 h, primary screen (AID 1091); note: test concentration not given here; conditions: S. cerevisiae BY4716 + rapamycin, higher = more signal, called active from +8 up or from −8 down
[5] = target: Torsin-1A-interacting protein 2 (Homo sapiens) (UniProt Q8NFQ8); experiment: small molecules binding lysate-expressed LULL1 – cell lysate, human LULL1 lysate, 635/667 nm fluorescence, primary screen (AID 1092); conditions: small-molecule microarray, hLULL1 lysate binding, 635 nm fluorescence; higher = more signal;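 note: probe is lysate of COS7 cells overexpressing human LULL1; score merges per-feature 667 nm fluorescence with signal-to-noise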
[6] = optical density change of DRC41 E. coli – strain DRC41, OD650, 24 h, E. coli filamentation project, primary screen (AID 1093);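 note: MC1000 strain lacking acrAB efflux and sulA so SOS filamentation is blocked; test concentration not given here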; conditions: E. coli DRC41 growth, higher = more signal, called active from +8 up or from −8 down
[7] = probe aLefty2 binding to arrayed compounds – biochemical, biotinylated probe, 635/667 nm fluorescence, primary screen (AID 1094); conditions: small-molecule microarray, higher = more signal;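 note: score merges spot fluorescence near 667 nm with spot signal-to-noise ratio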
[8] = test system: Noggin (protein binding on small-molecule microarray); experiment: small molecules binding Noggin protein – biochemical, 635/667 nm fluorescence, primary screen (AID 1095); conditions: 635 nm fluorescence, higher = more signal;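 note: score merges 667 nm feature fluorescence with signal to noise over triplicate slides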
[9] = target: Neurogenic locus notch homolog protein 3 (Homo sapiens) (UniProt Q9UM47); experiment: small molecules binding NOTCH3 protein – biochemical, 635/667 nm fluorescence, primary screen (AID 1096); conditions: small-molecule microarray, 635 nm fluorescence, higher = more signal
[10] = probe aEGFR binding to arrayed compounds – biochemical, biotinylated probe, 635/667 nm fluorescence, primary screen (AID 1097); conditions: small-molecule microarray, higher = more signal;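 note: probe is a biotinylated anti-EGFR antibody binding compounds printed on slides; score combines fluorescence near 667 nm and signal to noise of each spot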

Chain of Neurogenic locus notch homolog protein 3 (Homo sapiens) (Q9UM47 whole entry, looked up): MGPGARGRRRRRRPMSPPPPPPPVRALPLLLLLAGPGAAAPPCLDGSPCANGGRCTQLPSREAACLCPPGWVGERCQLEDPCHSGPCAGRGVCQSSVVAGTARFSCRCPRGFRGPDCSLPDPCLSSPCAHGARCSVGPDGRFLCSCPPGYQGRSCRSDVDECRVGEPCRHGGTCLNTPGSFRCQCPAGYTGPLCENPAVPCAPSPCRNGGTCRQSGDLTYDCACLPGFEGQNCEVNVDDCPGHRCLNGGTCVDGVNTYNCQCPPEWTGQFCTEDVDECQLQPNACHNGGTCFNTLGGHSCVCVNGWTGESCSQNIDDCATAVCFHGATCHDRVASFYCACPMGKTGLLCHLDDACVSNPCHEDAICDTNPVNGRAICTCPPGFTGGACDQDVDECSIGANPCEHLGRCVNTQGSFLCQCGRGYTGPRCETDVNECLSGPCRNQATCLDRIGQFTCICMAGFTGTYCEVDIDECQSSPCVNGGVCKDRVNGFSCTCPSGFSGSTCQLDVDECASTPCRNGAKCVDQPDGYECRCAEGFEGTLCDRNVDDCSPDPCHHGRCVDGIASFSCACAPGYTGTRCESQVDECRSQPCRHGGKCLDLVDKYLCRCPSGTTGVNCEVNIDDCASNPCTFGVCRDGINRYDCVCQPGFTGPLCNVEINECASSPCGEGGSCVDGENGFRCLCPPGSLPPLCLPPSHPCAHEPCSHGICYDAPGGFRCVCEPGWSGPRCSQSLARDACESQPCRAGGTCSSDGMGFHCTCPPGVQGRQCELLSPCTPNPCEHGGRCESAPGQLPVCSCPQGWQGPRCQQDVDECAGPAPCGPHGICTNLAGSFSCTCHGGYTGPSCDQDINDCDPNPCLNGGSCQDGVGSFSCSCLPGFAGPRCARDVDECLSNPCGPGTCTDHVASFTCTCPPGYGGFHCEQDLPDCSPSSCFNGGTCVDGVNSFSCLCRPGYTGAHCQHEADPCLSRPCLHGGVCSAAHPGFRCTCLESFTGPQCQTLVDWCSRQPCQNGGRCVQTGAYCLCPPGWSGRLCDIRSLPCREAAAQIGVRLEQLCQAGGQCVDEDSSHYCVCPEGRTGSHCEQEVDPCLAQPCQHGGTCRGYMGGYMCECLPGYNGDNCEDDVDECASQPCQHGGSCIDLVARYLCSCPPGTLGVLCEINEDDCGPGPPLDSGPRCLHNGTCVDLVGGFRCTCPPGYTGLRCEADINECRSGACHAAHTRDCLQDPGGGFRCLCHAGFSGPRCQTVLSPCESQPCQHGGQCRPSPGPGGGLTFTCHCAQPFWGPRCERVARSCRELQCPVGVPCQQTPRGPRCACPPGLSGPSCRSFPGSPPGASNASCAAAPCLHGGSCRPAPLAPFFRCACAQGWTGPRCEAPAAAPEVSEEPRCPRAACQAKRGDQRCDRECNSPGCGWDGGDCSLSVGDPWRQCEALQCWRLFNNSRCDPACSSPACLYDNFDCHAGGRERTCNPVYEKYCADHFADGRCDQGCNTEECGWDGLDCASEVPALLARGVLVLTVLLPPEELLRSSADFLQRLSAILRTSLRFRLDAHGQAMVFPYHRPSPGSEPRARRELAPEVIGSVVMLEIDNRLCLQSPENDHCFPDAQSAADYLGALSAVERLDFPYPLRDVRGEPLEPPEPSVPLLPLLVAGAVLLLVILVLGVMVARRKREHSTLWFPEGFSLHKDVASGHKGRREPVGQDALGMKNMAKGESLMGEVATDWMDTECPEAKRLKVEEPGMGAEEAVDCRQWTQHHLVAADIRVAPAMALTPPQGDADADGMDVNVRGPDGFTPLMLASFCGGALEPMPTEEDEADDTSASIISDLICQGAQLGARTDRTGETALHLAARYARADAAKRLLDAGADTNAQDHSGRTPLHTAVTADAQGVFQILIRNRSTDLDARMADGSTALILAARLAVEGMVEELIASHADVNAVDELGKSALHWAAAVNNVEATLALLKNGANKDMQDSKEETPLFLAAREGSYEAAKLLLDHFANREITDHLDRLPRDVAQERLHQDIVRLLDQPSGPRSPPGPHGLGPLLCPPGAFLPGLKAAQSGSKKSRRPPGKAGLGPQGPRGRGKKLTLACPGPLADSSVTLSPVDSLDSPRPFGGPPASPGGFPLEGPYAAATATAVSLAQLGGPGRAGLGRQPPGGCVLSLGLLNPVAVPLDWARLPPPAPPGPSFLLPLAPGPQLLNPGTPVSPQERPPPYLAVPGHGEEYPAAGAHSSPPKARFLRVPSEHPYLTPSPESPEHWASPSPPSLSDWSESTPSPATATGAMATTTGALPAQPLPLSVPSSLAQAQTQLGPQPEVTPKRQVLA
Chain of Torsin-1A-interacting protein 2 (Homo sapiens) (Q8NFQ8 whole entry, looked up): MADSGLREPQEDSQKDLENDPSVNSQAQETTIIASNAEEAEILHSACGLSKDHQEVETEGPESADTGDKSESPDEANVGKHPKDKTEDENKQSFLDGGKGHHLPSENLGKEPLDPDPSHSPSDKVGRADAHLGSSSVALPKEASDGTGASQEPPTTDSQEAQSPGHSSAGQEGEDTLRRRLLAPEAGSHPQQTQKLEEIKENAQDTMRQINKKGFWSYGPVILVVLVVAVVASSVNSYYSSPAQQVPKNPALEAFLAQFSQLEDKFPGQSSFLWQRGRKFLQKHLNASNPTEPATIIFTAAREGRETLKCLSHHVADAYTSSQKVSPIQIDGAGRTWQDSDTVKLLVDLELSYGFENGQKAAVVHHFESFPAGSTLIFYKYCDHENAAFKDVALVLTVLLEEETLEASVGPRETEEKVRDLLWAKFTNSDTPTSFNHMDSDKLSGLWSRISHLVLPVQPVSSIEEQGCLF

COCCOC(=O)N1C(=O)[C@@]2(c3cc(C#CC4(O)CCCCCC4)ccc31)[C@H](C(=O)N1CCc3cc(OC)c(OC)cc3C1)[C@H]1C(=O)O[C@H](c3ccccc3)[C@H](c3ccccc3)N1[C@@H]2c1ccc(OCCO)cc1
composite z-score [1]: 1.54
z-score [2]: 1.98 (inactive)
z-score [3]: 0.932 (inactive)
z-score [4]: 4.4 (inactive)
composite z-score [5]: 2.03
z-score [6]: 0.0446 (inactive)
composite z-score [7]: -0.0585
composite z-score [8]: 1.3
composite z-score [9]: 1.09
composite z-score [10]: -0.0234

COC(=O)[C@@]1(Cc2ccc(OC)cc2)[C@H]2c3cc(C(=O)N4CCCC4)n(CCO)c3C[C@H]2CN1C(=O)c1ccccc1
composite z-score [1]: 0.738
z-score [2]: 0.663 (inactive)
z-score [3]: 0.544 (inactive)
z-score [4]: -0.289 (inactive)
composite z-score [5]: 4.02
z-score [6]: -1.41 (inactive)
composite z-score [7]: 0.159
composite z-score [8]: -0.0367
composite z-score [9]: 0.552
composite z-score [10]: 0.212

[N-]=[N+]=Nc1ccccc1C[C@@]1(C(N)=O)N=C(c2ccc(OCCCO)cc2)O[C@@H]1c1ccccc1N=[N+]=[N-]
composite z-score [1]: 0.319
z-score [2]: -0.974 (inactive)
z-score [3]: -1.01 (inactive)
z-score [4]: -0.933 (inactive)
composite z-score [5]: 2.05
z-score [6]: 0.905 (inactive)
composite z-score [7]: 0.281
composite z-score [8]: -0.467
composite z-score [9]: 0.0955
composite z-score [10]: 0.639

NCCCCCNC(=O)[C@@H]1C[C@@H]2C(=O)N[C@@H](CCCCN)C(=O)N2[C@@H]1c1ccc(O)cc1
composite z-score [1]: 1.53
z-score [2]: 1.83 (inactive)
z-score [3]: 1.91 (inactive)
z-score [4]: 3.76 (inactive)
composite z-score [5]: 3.2
z-score [6]: -0.0616 (inactive)
composite z-score [7]: 0.303
composite z-score [8]: 1.67
composite z-score [9]: 0.881
composite z-score [10]: 0.345

O=C(O)[C@@H]1C[C@@H]2C(=O)N3CCC[C@H]3C(=O)N2[C@@H]1c1ccc(O)cc1
composite z-score [1]: 1.56
z-score [2]: -0.475 (inactive)
z-score [3]: -0.854 (inactive)
z-score [4]: 0.0128 (inactive)
composite z-score [5]: 1.34
z-score [6]: 2.46 (inactive)
composite z-score [7]: 0.226
composite z-score [8]: 1.93
composite z-score [9]: 1.01
composite z-score [10]: 0.12

COC(=O)[C@@]1(Cc2ccc(F)cc2)[C@H]2c3cc(C(=O)N(C)C)n(CCc4ccc(OC)c(Br)c4)c3C[C@H]2CN1C(=O)c1ccccc1
composite z-score [1]: -0.0641
z-score [2]: -0.309 (inactive)
z-score [3]: -1.09 (inactive)
z-score [4]: -0.122 (inactive)
composite z-score [5]: 2.52
z-score [6]: -1.29 (inactive)
composite z-score [7]: 0.768
composite z-score [8]: 0.716
composite z-score [9]: 0.346
composite z-score [10]: 0.557

CN(C)c1ccc(C(O)C2C=CC3C(=O)NC(=O)C3N2Nc2ccccn2)cc1 (stereo not given)
composite z-score [1]: 0.757
z-score [2]: -0.0671 (inactive)
z-score [3]: 0.716 (inactive)
z-score [4]: 0.504 (inactive)
composite z-score [5]: 1.31
z-score [6]: -1.26 (inactive)
composite z-score [7]: -0.118
composite z-score [8]: 0.438
composite z-score [9]: 1
composite z-score [10]: 0.107

Cc1ccc(F)cc1S(=O)(=O)N[C@@H]1CCN(Cc2ccc(Br)cc2)C1
composite z-score [1]: -0.268
z-score [2]: -1.47 (inactive)
z-score [3]: -17.4 (active)
z-score [4]: -1.73 (inactive)
composite z-score [5]: -1.04
z-score [6]: -1.12 (inactive)
composite z-score [7]: -0.161
composite z-score [8]: 1.21
composite z-score [9]: 0.895
composite z-score [10]: -0.0455

CCOC(=O)C[C@H]1[C@H](OC(=O)c2ccc(C(=O)c3ccccc3)cc2)[C@@H](NC(=O)c2ccc(-c3ccccc3)cc2)c2cc(OCCCO)ccc2N1C(=O)Cc1ccc(OC)cc1
composite z-score [1]: 0.845
z-score [2]: 0.233 (inactive)
z-score [3]: 0.838 (inactive)
z-score [4]: 0.876 (inactive)
composite z-score [5]: 0.861
z-score [6]: 0.24 (inactive)
composite z-score [7]: 0.259
composite z-score [8]: 0.601
composite z-score [9]: 0.378
composite z-score [10]: -0.0302

CS(=O)(=O)CCOC(=O)C1=CC(c2ccc(CO)cc2)=CC(C2CC2)N(Cc2sc3ccccc3c2Cl)C=C1C(=O)OCCS(C)(=O)=O (stereo not given)
composite z-score [1]: 1.46
z-score [2]: -0.348 (inactive)
z-score [3]: -3.82 (inactive)
z-score [4]: -1.23 (inactive)
composite z-score [5]: 1.67
z-score [6]: -3.01 (inactive)
composite z-score [7]: 0.106
composite z-score [8]: 0.471
composite z-score [9]: 0.946
composite z-score [10]: -0.0188

C[C@@H]1NC(=O)[C@@H](Cc2ccccc2)NC(=O)[C@@]23C(=O)N[C@@H](Cc4ccccc4)C2[C@H](C)[C@@]2(C)O[C@H]2C3/C=C/C/C=C\CNC1=O (stereo not given in full)
composite z-score [1]: -1.06
z-score [2]: 0.378 (inactive)
z-score [3]: 0.573 (inactive)
z-score [4]: 0.783 (inactive)
composite z-score [5]: 2.84
z-score [6]: -1.02 (inactive)
composite z-score [7]: -0.218
composite z-score [8]: 0.972
composite z-score [9]: 0.354
composite z-score [10]: -0.168

O=C1NC(=O)C2C1C=CC(C(O)c1ccco1)N2Nc1ccc(Cl)cc1Cl (stereo not given)
composite z-score [1]: 0.232
z-score [2]: -25.2 (active)
z-score [3]: -1.67 (inactive)
z-score [4]: -0.647 (inactive)
composite z-score [5]: 1.72
z-score [6]: -1.49 (inactive)
composite z-score [7]: -0.103
composite z-score [8]: 0.223
composite z-score [9]: 0.417
composite z-score [10]: -0.0362

COC(=O)[C@@]1(Cc2ccc(F)cc2)[C@H]2c3cc(C(=O)N4CCCC4)n(CCc4c[nH]c5ccccc45)c3C[C@H]2CN1C(=O)c1ccccc1
composite z-score [1]: 1.38
z-score [2]: 0.519 (inactive)
z-score [3]: 1.68 (inactive)
z-score [4]: 7.25 (inactive)
composite z-score [5]: 3.42
z-score [6]: -1.3 (inactive)
composite z-score [7]: 0.323
composite z-score [8]: 0.462
composite z-score [9]: 1.01
composite z-score [10]: 0.0688

CC(C)NC(=O)[C@@]1(c2ccc([N+](=O)[O-])cc2)CC(=O)N(C2CCCCC2)[C@@H]1c1ccc(CO)cc1
composite z-score [1]: 1.54
z-score [2]: 0.359 (inactive)
z-score [3]: 0.52 (inactive)
z-score [4]: -0.55 (inactive)
composite z-score [5]: 2.85
z-score [6]: 1.07 (inactive)
composite z-score [7]: -0.271
composite z-score [8]: 1.77
composite z-score [9]: 1.07
composite z-score [10]: -0.296

Reference: PubChem BioAssay
